Source: PubChem BioAssay (NCATS)
Records with an inconclusive call do not appear. The source made the active and inactive calls. Calls come from the whole dose curve; as a rule, active = well fitted cell-killing curve with a large enough effect; inconclusive = small, poorly fitted or top-dose-only effect, or effect the other way; inactive = no such curve, though single readings can be large or run the other way.

Key:
[1] = Quantitative High-Throughput drug screen in 47 multiple myeloma cell lines against the NCATS MIPE library collection: OCIMY1_PLB cell viability assay (AID 1918979); note: nearly all actives have a fitted effect of over 35% in size
Procedure, shortened: (§1)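 Myeloma cells (500/well) treated with MIPE 4.0 compounds for 48 h at 37 °C, 5% CO2. Viability read as ATP via CellTiter-Glo luminescence after 5 min at RT; DMSO-only wells = 100%, media-only = 0% viability.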

[2] = Quantitative High-Throughput drug screen in 47 multiple myeloma cell lines against the NCATS MIPE library collection: MM1S_ATCC cell viability assay (AID 1918980); note: nearly all actives have a fitted effect of over 45% in size
Procedure, shortened: as §1

[3] = Quantitative High-Throughput drug screen in 47 multiple myeloma cell lines against the NCATS MIPE library collection: MM1R_ATCC cell viability assay (AID 1918981); note: nearly all actives have a fitted effect of over 35% in size
Procedure, shortened: as §1

[4] = Quantitative High-Throughput drug screen in 47 multiple myeloma cell lines against the NCATS MIPE library collection: LP1_DSMZ cell viability assay (AID 1918982); note: nearly all actives have a fitted effect of over 35% in size
Procedure, shortened: as §1

[5] = Quantitative High-Throughput drug screen in 47 multiple myeloma cell lines against the NCATS MIPE library collection: KMS28PE_JCRB cell viability assay (AID 1918983); note: nearly all actives have a fitted effect of over 35% in size
Procedure, shortened: as §1

[6] = Quantitative High-Throughput drug screen in 47 multiple myeloma cell lines against the NCATS MIPE library collection: L363_DSMZ cell viability assay (AID 1918984); note: nearly all actives have a fitted effect of over 40% in size
Procedure, shortened: as §1

[7] = Quantitative High-Throughput drug screen in 47 multiple myeloma cell lines against the NCATS MIPE library collection: KMS34_JCRB cell viability assay (AID 1918985); note: nearly all actives have a fitted effect of over 40% in size
Procedure, shortened: as §1

[8] = Quantitative High-Throughput drug screen in 47 multiple myeloma cell lines against the NCATS MIPE library collection: OCIMY7_PLB cell viability assay (AID 1918987); details: OCI-MY7 myeloma viability, CellTiter-Glo ATP, 48 h; viability (% of DMSO): at 45.8 µM (top of the series); note: nearly all actives have a fitted effect of over 65% in size
Procedure, shortened: as §1

[9] = Quantitative High-Throughput drug screen in 47 multiple myeloma cell lines against the NCATS MIPE library collection: OCIMY5_PLB cell viability assay (AID 1918988); note: nearly all actives have a fitted effect of over 65% in size
Procedure, shortened: as §1

[10] = Quantitative High-Throughput drug screen in 47 multiple myeloma cell lines against the NCATS MIPE library collection: OPM1_PLB cell viability assay (AID 1918989); note: nearly all actives have a fitted effect of over 40% in size
Procedure, shortened: as §1

[11] = Quantitative High-Throughput drug screen in 47 multiple myeloma cell lines against the NCATS MIPE library collection: SKMM1_PLB cell viability assay (AID 1919863); details: SKMM1 myeloma viability, CellTiter-Glo ATP, 48 h; viability: active compounds read low; note: nearly all actives have a fitted effect of over 35% in size
Procedure, shortened: as §1

[12] = Quantitative High-Throughput drug screen in 47 multiple myeloma cell lines against the NCATS MIPE library collection: U266_ATCC cell viability assay (AID 1919864); note: nearly all actives have a fitted effect of over 35% in size
Procedure, shortened: as §1

[13] = Quantitative High-Throughput drug screen in 47 multiple myeloma cell lines against the NCATS MIPE library collection: XG6_PLB cell viability assay (AID 1919865); note: nearly all actives have a fitted effect of over 40% in size
Procedure, shortened: as §1

[14] = Quantitative High-Throughput drug screen in 47 multiple myeloma cell lines against the NCATS MIPE library collection: XG1_PLB cell viability assay (AID 1919866); note: nearly all actives have a fitted effect of over 35% in size
Procedure, shortened: as §1

[15] = Quantitative High-Throughput drug screen in 47 multiple myeloma cell lines against the NCATS MIPE library collection: VP6_DJ cell viability assay (AID 1919867); note: nearly all actives have a fitted effect of over 40% in size
Procedure, shortened: as §1

[16] = Quantitative High-Throughput drug screen in 47 multiple myeloma cell lines against the NCATS MIPE library collection: UTMC2_PLB cell viability assay (AID 1919868); details: CellTiter-Glo ATP luminescence, 48 h; viability (% of DMSO control): at 45.8 µM (top of the series); note: nearly all actives have a fitted effect of over 55% in size
Procedure, shortened: as §1

[17] = Quantitative High-Throughput drug screen in 47 multiple myeloma cell lines against the NCATS MIPE library collection: PE2_PLB cell viability assay (AID 1919869); note: nearly all actives have a fitted effect of over 35% in size
Procedure, shortened: as §1

[18] = Quantitative High-Throughput drug screen in 47 multiple myeloma cell lines against the NCATS MIPE library collection: PCM6_Riken cell viability assay (AID 1919870); note: nearly all actives have a fitted effect of over 30% in size
Procedure, shortened: as §1

[19] = Quantitative High-Throughput drug screen in 47 multiple myeloma cell lines against the NCATS MIPE library collection: OPM2_DSMZ cell viability assay (AID 1919872); note: nearly all actives have a fitted effect of over 30% in size
Procedure, shortened: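 Myeloma cells (500 per well) were exposed to MIPE 4.0 compounds by pin transfer and incubated 48 hours at 37C, 5% CO2. Viability was read as ATP by CellTiter-Glo luminescence, normalised to DMSO (100%) and media-only (0%) wells.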

[20] = Quantitative High-Throughput drug screen in 47 multiple myeloma cell lines against the NCATS MIPE library collection: RPMI8226_ATCC cell viability assay (AID 1919871); note: nearly all actives have a fitted effect of over 30% in size
Procedure, shortened: as §1
Potency is the fitted concentration of half-maximal effect.

CC(=O)NCC(=O)N1[C@H]2CC[C@H]1c1cc(Nc3ncc(C(F)(F)F)c(NC4CCC4)n3)ccc12
active: Potency [1] 14.8 µM | Potency [2] 3.32 µM | Potency [3] 2.35 µM | Potency [4] 7.43 µM | Potency [5] 4.18 µM | Potency [6] 935 nM | Potency [7] 833 nM | Potency [8] 93.5 nM | Potency [9] 1.18 µM | Potency [10] 590 nM | Potency [11] 20.9 µM | Potency [12] 5.9 µM | Potency [13] 1.18 µM | Potency [14] 332 nM | Potency [15] 833 nM | Potency [16] 0.118 µM | Potency [17] 1.66 µM | Potency [18] 1.87 µM | Potency [19] 1.48 µM

Oc1cc(-c2nc(-c3ccccc3)[nH]c2-c2ccncc2)ccc1Cl
active: Potency [1] 10.5 µM | Potency [2] 4.69 µM | Potency [3] 14.8 µM | Potency [5] 20.9 µM | Potency [6] 332 nM | Potency [7] 16600 nM | Potency [9] 18.7 µM | Potency [10] 14800 nM | Potency [11] 16.6 µM | Potency [12] 16.6 µM | Potency [13] 2.35 µM | Potency [14] 2350 nM | Potency [16] 7.43 µM | Potency [18] 2.96 µM | Potency [20] 16.6 µM
inactive: Potency [4]

C=CC[C@@H]1C=C(C)C[C@H](C)C[C@H](OC)[C@H]2O[C@@](O)(C(=O)C(=O)N3CCCC[C@H]3C(=O)O[C@H](C(C)=C[C@@H]3CC[C@H](O)[C@H](OC)C3)[C@@H](C)[C@@H](O)CC1=O)[C@@H](C)C[C@@H]2OC
active: Potency [1] 2.64 µM | Potency [2] 1.18 µM | Potency [3] 0.833 µM | Potency [4] 3.32 µM | Potency [5] 2.35 µM | Potency [6] 1180 nM | Potency [7] 1480 nM | Potency [8] 2090 nM | Potency [9] 0.662 µM | Potency [10] 2640 nM | Potency [11] 1.18 µM | Potency [12] 1.32 µM | Potency [13] 1.48 µM | Potency [14] 2350 nM | Potency [15] 833 nM | Potency [16] 2.96 µM | Potency [17] 2.64 µM | Potency [18] 0.935 µM | Potency [20] 2.09 µM

Nc1cccc2c1C(=O)N(C1CCC(=O)NC1=O)C2=O (stereo not given)
active: Potency [2] 0.526 µM | Potency [3] 2.09 µM | Potency [5] 0.0833 µM | Potency [7] 2.1 nM | Potency [9] 10.5 µM | Potency [19] 0.0012 µM
inactive: Potency [1] | Potency [4] | Potency [6] | Potency [12] | Potency [13] | Potency [16] | Potency [17] | Potency [18]

COC[C@H](NC(=O)c1cnc(C)s1)C(=O)N[C@@H](COC)C(=O)N[C@@H](Cc1ccccc1)C(=O)[C@@]1(C)CO1
active: Potency [1] 0.0418 µM | Potency [2] 0.059 µM | Potency [3] 0.0418 µM | Potency [4] 0.148 µM | Potency [5] 0.0662 µM | Potency [6] 37.2 nM | Potency [7] 74.3 nM | Potency [8] 52.6 nM | Potency [9] 0.0372 µM | Potency [10] 118 nM | Potency [11] 0.372 µM | Potency [12] 0.0743 µM | Potency [13] 0.059 µM | Potency [14] 74.3 nM | Potency [15] 66.2 nM | Potency [16] 1.05 µM | Potency [17] 0.0833 µM | Potency [18] 0.187 µM | Potency [20] 0.187 µM | Potency [19] 0.235 µM

NC(=O)c1ncn([C@@H]2O[C@H](CO)[C@@H](O)[C@@H]2O)c1O
inactive: Potency [1] | Potency [2] | Potency [3] | Potency [6] | Potency [7] | Potency [10] | viability [11] 102% | Potency [12] | Potency [13] | Potency [15] | Potency [16] | Potency [17] | Potency [18] | Potency [20] | Potency [19]

CC(C)(C)[C@H](NC(=O)c1ccc(N)c(Cl)c1)C(=O)N1CCC[C@@H]1C(=O)N[C@H](C#N)CC(=O)O
inactive: viability [1] 103% [at 3.51 µM] | viability (% of control) [2] 120% [at 3.51 µM] | viability (% of control) [3] 128% [at 3.51 µM] | viability, % of DMSO control [5] 131% [at 3.51 µM] | viability (% of control) [6] 111% [at 3.51 µM] | viability, percent of control [7] 103% [at 3.51 µM] | viability, % of control [9] 135% [at 3.51 µM] | viability (% of control) [13] 104% [at 3.51 µM] | viability (% of DMSO control) [16] 157% [at 3.51 µM] | viability (% of control) [18] 122% [at 3.51 µM] | viability (% of DMSO) [19] 102% [at 3.51 µM]
active: Potency [15] 834 nM

O=C(O)C=Cc1ccc(Cn2ccnc2)cc1
inactive: Potency [1] | Potency [2] | Potency [3] | Potency [4] | Potency [5] | Potency [7] | Potency [10] | Potency [12] | Potency [13] | Potency [14] | Potency [15] | Potency [16] | Potency [17] | Potency [18] | Potency [20] | Potency [19]

CC(C)Oc1ccc(C(=O)N[C@H](CNC(=O)CN(C)C)Cc2ccc(-c3cn4cccc([C@H](C)O)c4n3)cc2)cc1Cl
active: Potency [1] 2.64 µM | Potency [2] 6.62 µM | Potency [3] 0.59 µM | Potency [6] 83.3 nM | Potency [8] 332 nM | Potency [9] 0.418 µM | Potency [12] 20.9 µM | Potency [13] 0.105 µM | Potency [14] 148 nM | Potency [18] 23.5 µM | Potency [19] 1.48 µM

OCC(O)C(O)C(O)CO (stereo not given)
inactive: Potency [1] | Potency [2] | Potency [3] | Potency [4] | Potency [6] | Potency [7] | Potency [8] | Potency [10] | Potency [13] | Potency [14] | Potency [17] | Potency [18] | Potency [19]
